Measured values reported in PubChem BioAssay (NCI).
The panel holds about 83,000 compounds, 20% with a hit somewhere; the sample as a whole holds those more often.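 Note: values are percent growth. 100 is the growth of untreated cells, values between 100 and 0 indicate rising inhibition; between -100 and 0 indicates cell death.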 Activity calls are given as the source filed them. How the source made its calls: active means growth percent below 10; inactive means the rest.

Tests used:
Assay in all cases: NCI-60 one-dose screen, 48 h (100 = growth as untreated, 0 = no growth, -100 = all killed)
Conditions in all cases: 10 µM
RPMI-8226 leukemia = system: RPMI-8226 leukemia
OVCAR-8 ovarian = system: OVCAR-8 ovarian
OVCAR-5 ovarian = system: OVCAR-5 ovarian
OVCAR-4 ovarian = system: OVCAR-4 ovarian
SK-OV-3 ovarian = system: SK-OV-3 ovarian
IGROV1 ovarian = system: IGROV1 ovarian
OVCAR-3 ovarian = system: OVCAR-3 ovarian
HS 578T breast = system: HS 578T breast
NCI/ADR-RES ovarian = system: NCI/ADR-RES ovarian
T-47D breast = system: T-47D breast
BT-549 breast = system: BT-549 breast
MDA-MB-435 melanoma = system: MDA-MB-435 melanoma
SW-620 colon = system: SW-620 colon
MCF7 breast = system: MCF7 breast
HCT-116 colon = system: HCT-116 colon
HCC-2998 colon = system: HCC-2998 colon
KM12 colon = system: KM12 colon

Measured: growth

Nc1c(C(=O)Nc2ccccc2)sc2nc3c(cc12)C(O)CCC3 (configuration not stated)
inactive: RPMI-8226 leukemia 11.6% | OVCAR-8 ovarian 31% | OVCAR-5 ovarian 57.1% | OVCAR-4 ovarian 61.3% | SK-OV-3 ovarian 18.7% | IGROV1 ovarian 29.4% | HS 578T breast 39.6% | NCI/ADR-RES ovarian 11.6% | T-47D breast 53.9% | BT-549 breast 66% | SW-620 colon 29.6% | MCF7 breast 18.4% | HCT-116 colon 22% | HCC-2998 colon 17.9% | KM12 colon 25.8%
active: OVCAR-3 ovarian -19.1% | MDA-MB-435 melanoma -27.2%

Nc1nccc(Nc2ccccc2)n1
inactive: RPMI-8226 leukemia 96.6% | OVCAR-8 ovarian 100% | OVCAR-5 ovarian 95.9% | OVCAR-4 ovarian 108% | SK-OV-3 ovarian 109% | IGROV1 ovarian 127% | OVCAR-3 ovarian 114% | HS 578T breast 107% | NCI/ADR-RES ovarian 111% | T-47D breast 112% | BT-549 breast 103% | MDA-MB-435 melanoma 107% | SW-620 colon 106% | MCF7 breast 107% | HCT-116 colon 109% | HCC-2998 colon 114% | KM12 colon 101%

Cc1ccc(NC(=O)NC2CCCCC2)cc1
inactive: RPMI-8226 leukemia 108% | OVCAR-8 ovarian 106% | OVCAR-5 ovarian 103% | OVCAR-4 ovarian 114% | SK-OV-3 ovarian 95.8% | IGROV1 ovarian 105% | OVCAR-3 ovarian 109% | HS 578T breast 107% | NCI/ADR-RES ovarian 110% | T-47D breast 93.2% | BT-549 breast 115% | MDA-MB-435 melanoma 105% | SW-620 colon 108% | MCF7 breast 93.8% | HCT-116 colon 105% | HCC-2998 colon 111% | KM12 colon 101%

COc1cc(-c2cc(/C=C/C(=O)c3ccc(N)cc3)[nH]n2)cc(OC)c1OC
inactive: OVCAR-4 ovarian 26.8% | SK-OV-3 ovarian 27.2% | IGROV1 ovarian 18.1% | HS 578T breast 19.2% | NCI/ADR-RES ovarian 64.7%
active: RPMI-8226 leukemia -26.5% | OVCAR-8 ovarian -53.4% | OVCAR-5 ovarian -15% | OVCAR-3 ovarian -45.9% | T-47D breast 5.11% | BT-549 breast -28.7% | MDA-MB-435 melanoma 6.15% | SW-620 colon -38.1% | HCT-116 colon -81.5% | HCC-2998 colon -75.4% | KM12 colon -35.1%

O=[N+]([O-])c1ccc(Oc2cccnc2)c([N+](=O)[O-])c1
inactive: RPMI-8226 leukemia 25.4% | OVCAR-8 ovarian 91.7% | OVCAR-5 ovarian 93.6% | OVCAR-4 ovarian 50.2% | SK-OV-3 ovarian 104% | IGROV1 ovarian 92.2% | OVCAR-3 ovarian 66.2% | HS 578T breast 81.9% | NCI/ADR-RES ovarian 51.4% | T-47D breast 61.1% | BT-549 breast 72.3% | MDA-MB-435 melanoma 26.9% | MCF7 breast 46.7% | KM12 colon 56.8%
active: SW-620 colon 1.5% | HCT-116 colon 8.43%

COc1cc(Nc2ccnc(NCCCNc3ccnc4cc(Cl)ccc34)n2)cc(OC)c1
active: RPMI-8226 leukemia -45.3% | OVCAR-8 ovarian 3.57% | OVCAR-4 ovarian 2.29% | OVCAR-3 ovarian -58.3% | HS 578T breast -53.1% | T-47D breast -63.1% | MDA-MB-435 melanoma -81.9% | SW-620 colon -43.3% | MCF7 breast 3.36% | HCT-116 colon -53.6% | HCC-2998 colon -65%
inactive: OVCAR-5 ovarian 44.7% | SK-OV-3 ovarian 14.7% | IGROV1 ovarian 27.2% | NCI/ADR-RES ovarian 50.7% | BT-549 breast 19.7% | KM12 colon 47.1%

COc1ccc(-c2ccc3cc(C(=O)Nc4ccc(O)c(C(=O)/C=C/c5cc(OC)c(OC)c(OC)c5)c4)ccc3c2)cc1
inactive: RPMI-8226 leukemia 60.2% | OVCAR-8 ovarian 84.9% | OVCAR-5 ovarian 108% | OVCAR-4 ovarian 94.5% | SK-OV-3 ovarian 109% | IGROV1 ovarian 89.6% | OVCAR-3 ovarian 100% | HS 578T breast 102% | NCI/ADR-RES ovarian 95.4% | T-47D breast 85.5% | BT-549 breast 102% | MDA-MB-435 melanoma 93.4% | SW-620 colon 94.2% | MCF7 breast 87.3% | HCT-116 colon 79.2% | KM12 colon 104%

COc1ccc2c(c1)C(=O)c1c-2c(OCCN(C)C)nc2cc(OC)c(OC)cc12
inactive: RPMI-8226 leukemia 32.2% | OVCAR-8 ovarian 37.2% | OVCAR-5 ovarian 117% | OVCAR-4 ovarian 50.7% | SK-OV-3 ovarian 74.2% | IGROV1 ovarian 35% | OVCAR-3 ovarian 63.9% | HS 578T breast 85.7% | NCI/ADR-RES ovarian 41.8% | T-47D breast 101% | BT-549 breast 89.9% | MDA-MB-435 melanoma 56.8% | SW-620 colon 38.6% | MCF7 breast 28.9% | HCT-116 colon 30% | HCC-2998 colon 63.2% | KM12 colon 54.1%

CSCCCNC(=O)c1ccc2c(c1)/C(=C/c1[nH]c(C)cc1C)C(=O)N2
active: IGROV1 ovarian -12.5% | HS 578T breast -13.5% | BT-549 breast 9.33% | HCT-116 colon 3.75%
inactive: RPMI-8226 leukemia 19.7% | OVCAR-8 ovarian 32.6% | OVCAR-5 ovarian 35.9% | OVCAR-4 ovarian 27.6% | SK-OV-3 ovarian 20.5% | OVCAR-3 ovarian 45% | NCI/ADR-RES ovarian 42.9% | T-47D breast 44.5% | MDA-MB-435 melanoma 13.4% | SW-620 colon 28.9% | HCC-2998 colon 30.3% | KM12 colon 17.1%

CCN(CC)CCCC(C)Nc1ccc2ccc(Cl)cc2n1 (configuration not stated)
inactive: RPMI-8226 leukemia 97.3% | OVCAR-8 ovarian 94.4% | OVCAR-5 ovarian 102% | OVCAR-4 ovarian 116% | SK-OV-3 ovarian 104% | IGROV1 ovarian 101% | OVCAR-3 ovarian 97.8% | HS 578T breast 90.8% | NCI/ADR-RES ovarian 98% | T-47D breast 93.1% | BT-549 breast 96.2% | MDA-MB-435 melanoma 109% | SW-620 colon 97.9% | MCF7 breast 99.6% | HCT-116 colon 92.2% | HCC-2998 colon 92.8% | KM12 colon 104%

COc1ccc(-c2nn(-c3cccc(NC(=O)c4ccc(Cl)c(Cl)c4)c3)cc2-c2ccncc2)cc1Cl
inactive: RPMI-8226 leukemia 58% | OVCAR-8 ovarian 75.5% | OVCAR-5 ovarian 92.4% | OVCAR-4 ovarian 93.3% | SK-OV-3 ovarian 82.2% | IGROV1 ovarian 84.5% | OVCAR-3 ovarian 81.9% | HS 578T breast 72.5% | NCI/ADR-RES ovarian 61.4% | T-47D breast 62.8% | BT-549 breast 95.4% | MDA-MB-435 melanoma 24.8% | SW-620 colon 81.5% | MCF7 breast 72.1% | HCT-116 colon 69.6% | HCC-2998 colon 82% | KM12 colon 55.8%

O=C(Nc1cccc(-n2cc(-c3ccncc3)c(-c3cc(O)cc(Cl)c3)n2)c1)c1ccc(N2CCOCC2)c(C(F)(F)F)c1
inactive: OVCAR-8 ovarian 22.7% | OVCAR-5 ovarian 81.4% | OVCAR-4 ovarian 77.1% | SK-OV-3 ovarian 50.7% | IGROV1 ovarian 44.3% | OVCAR-3 ovarian 36.4% | HS 578T breast 17.9% | NCI/ADR-RES ovarian 35% | T-47D breast 29.3% | BT-549 breast 52.2% | MDA-MB-435 melanoma 23% | MCF7 breast 29.7% | HCT-116 colon 12.7%
active: RPMI-8226 leukemia -3.77% | SW-620 colon -26.2% | HCC-2998 colon -3.65% | KM12 colon 9.89%

COc1ccc(OC)c(NC(=O)c2sc3nc4c(cc3c2N)C(=O)CCC4)c1
inactive: RPMI-8226 leukemia 95.8% | OVCAR-8 ovarian 96.1% | OVCAR-5 ovarian 101% | OVCAR-4 ovarian 109% | SK-OV-3 ovarian 44.7% | IGROV1 ovarian 96.4% | OVCAR-3 ovarian 118% | HS 578T breast 96.8% | NCI/ADR-RES ovarian 91% | T-47D breast 93.9% | BT-549 breast 93.7% | MDA-MB-435 melanoma 28.4% | SW-620 colon 82.3% | MCF7 breast 81.3% | HCT-116 colon 97% | HCC-2998 colon 78.6% | KM12 colon 74.8%

c1ccc2c(c1)oc1c3c(ccc12)NCCC3
inactive: RPMI-8226 leukemia 93.8% | OVCAR-8 ovarian 98.2% | OVCAR-5 ovarian 102% | OVCAR-4 ovarian 94.3% | SK-OV-3 ovarian 107% | IGROV1 ovarian 98.6% | OVCAR-3 ovarian 103% | HS 578T breast 109% | NCI/ADR-RES ovarian 97.7% | T-47D breast 59.9% | BT-549 breast 89.5% | MDA-MB-435 melanoma 106% | SW-620 colon 103% | MCF7 breast 40.9% | HCT-116 colon 95.7% | HCC-2998 colon 97.2% | KM12 colon 101%

O=C(Nc1ccncc1)C(=O)c1cn(S(=O)(=O)c2cccc(Cl)c2)c2ccccc12
active: MDA-MB-435 melanoma 1.36%
inactive: RPMI-8226 leukemia 47.2% | OVCAR-8 ovarian 76.2% | OVCAR-5 ovarian 107% | OVCAR-4 ovarian 74.8% | SK-OV-3 ovarian 96.6% | IGROV1 ovarian 52.7% | OVCAR-3 ovarian 45.7% | HS 578T breast 86.8% | NCI/ADR-RES ovarian 43.6% | T-47D breast 70% | BT-549 breast 49% | SW-620 colon 47% | MCF7 breast 29.3% | HCT-116 colon 24% | KM12 colon 51.5%

COc1ccc2c(c1)N(CCO)C1=C(C(=O)OC1)C2c1cc(OC)c(OC)c(OC)c1 (configuration not stated)
inactive: RPMI-8226 leukemia 18.7% | OVCAR-5 ovarian 39.8% | OVCAR-4 ovarian 51% | SK-OV-3 ovarian 20.6% | T-47D breast 71.9% | BT-549 breast 20.5% | SW-620 colon 19.4% | MCF7 breast 19.3%
active: OVCAR-8 ovarian 7.94% | IGROV1 ovarian 9.98% | OVCAR-3 ovarian -53.2% | HS 578T breast -6.85% | NCI/ADR-RES ovarian -14.7% | MDA-MB-435 melanoma -48.2% | HCT-116 colon 4.03% | KM12 colon -43%

C(CCCC1=NCCO1)CCCC1=NCCO1
inactive: RPMI-8226 leukemia 89.4% | OVCAR-8 ovarian 106% | OVCAR-5 ovarian 100% | OVCAR-4 ovarian 109% | SK-OV-3 ovarian 105% | IGROV1 ovarian 114% | OVCAR-3 ovarian 99.9% | HS 578T breast 99.3% | NCI/ADR-RES ovarian 104% | T-47D breast 109% | BT-549 breast 103% | MDA-MB-435 melanoma 109% | SW-620 colon 99.4% | MCF7 breast 102% | HCT-116 colon 112% | KM12 colon 103%
